# Measured values from PubChem BioAssay (EPA / NIEHS).
# The source made the active and inactive calls. How the source made its calls: active means hit-call score of the fitted dose curve at least 0.9, where 1 is the maximum; inactive means score below 0.9.
# Columns and labels:
# Conditions in all cases: mRNA level, 48 h; actives raise or lower the signal
# [1] = read-out: Peroxisomal acyl-coenzyme A oxidase 1 (ACOX1) gene, ACOX1 (gene 51); experiment: LTEA_HepaRG_ACOX1: Life Technologies and Expression Analysis (LTEA) Assay for Peroxisomal acyl-coenzyme A oxidase 1 (ACOX1) gene using HepaRG (AID 2283467)
# How it was run: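 HepaRG cells, plated 48 h then switched to serum-free induction medium, were exposed in duplicate for 48 h to 8-point half-log concentrations up to 100 uM in 0.5% DMSO. ACOX1 mRNA was measured by qRT-PCR, normalized to ACTB/GAPDH/POLR2A, and fitted bidirectionally versus DMSO.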
# [2] = read-out: Bcl-2 (BAD) gene, BAD (gene 572); experiment: LTEA_HepaRG_BAD: Life Technologies and Expression Analysis (LTEA) Assay for Bcl-2 (BAD) gene using HepaRG (AID 2283469)
# How it was run: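 Differentiated HepaRG cells were exposed in duplicate in 0.5% DMSO for 48 h to eight-point half-log concentrations up to 100 uM. BAD mRNA was measured by Fluidigm TaqMan qRT-PCR, normalized to ACTB, GAPDH and POLR2A, and fitted bidirectionally against DMSO.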
# [3] = read-out: Bcl-2 (BAX) gene, BAX (gene 581); experiment: LTEA_HepaRG_BAX: Life Technologies and Expression Analysis (LTEA) Assay for Bcl-2 (BAX) gene using HepaRG (AID 2283470)
# How it was run: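 Differentiated HepaRG cells exposed 48 h in serum-free induction medium, eight half-log concentrations from 100 uM, in duplicate, 0.5% DMSO vehicle. BAX mRNA by TaqMan qRT-PCR, normalised to ACTB, GAPDH and POLR2A.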
# [4] = read-out: adenosine kinase (ADK) gene, ADK (gene 132); experiment: LTEA_HepaRG_ADK: Life Technologies and Expression Analysis (LTEA) Assay for adenosine kinase (ADK) gene using HepaRG (AID 2283471)
# How it was run: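 Following 48 h exposure of HepaRG cells in 0.5% DMSO (top concentration 100 uM, duplicate wells), ADK mRNA induction or suppression was measured by qRT-PCR, normalised to ACTB/GAPDH/POLR2A, and fitted bidirectionally relative to vehicle.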
# [5] = read-out: Alpha-fetoprotein (AFP) gene, AFP (gene 174); experiment: LTEA_HepaRG_AFP: Life Technologies and Expression Analysis (LTEA) Assay for Alpha-fetoprotein (AFP) gene using HepaRG (AID 2283472)
# How it was run: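 Differentiated human HepaRG cells exposed 48 h in serum-free induction medium, 8-point half-log series from 100 uM in 0.5% DMSO, duplicate. AFP mRNA by qRT-PCR, normalized to ACTB, GAPDH, POLR2A; bidirectional fit vs DMSO.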
# [6] = read-out: BCL2L11 (gene 10018); experiment: LTEA_HepaRG_BCL2L11: Life Technologies and Expression Analysis (LTEA) Assay for Bcl-2 (BCL2L11) gene using HepaRG (AID 2283473)
# How it was run: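 Human hepatic HepaRG cultures are treated 48 h with test chemicals (maximum 100 uM, 0.5% DMSO vehicle). Expression of BCL2L11 is measured by qRT-PCR against ACTB, GAPDH and POLR2A, with activity in either direction scored relative to vehicle.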
# [7] = read-out: Apolipoprotein A-V (APOA5) gene, APOA5 (gene 116519); experiment: LTEA_HepaRG_APOA5: Life Technologies and Expression Analysis (LTEA) Assay for Apolipoprotein A-V (APOA5) gene using HepaRG (AID 2283474)
# How it was run: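 Concentration-response of APOA5 expression in HepaRG: eight half-log doses to 100 uM, 48 h, qRT-PCR normalized to ACTB/GAPDH/POLR2A, bidirectional fitting with 0.5% DMSO as baseline.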
# [8] = read-out: Apoptosis regulator Bcl-2 (Homo sapiens) (UniProt P10415); experiment: LTEA_HepaRG_BCL2: Life Technologies and Expression Analysis (LTEA) Assay for Bcl-2 gene using HepaRG (AID 2283475)
# How it was run: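 Differentiated human HepaRG cells in serum-free induction medium exposed 48 h, in duplicate, to 8-point half-log series from 100 uM in 0.5% DMSO. BCL2 mRNA by qRT-PCR (TaqMan/Fluidigm), normalized to ACTB, GAPDH, POLR2A; bidirectional fit against DMSO.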
# [9] = read-out: Caspase-3 (Homo sapiens) (UniProt P42574); experiment: LTEA_HepaRG_CASP3: Life Technologies and Expression Analysis (LTEA) Assay for cysteine-aspartic acid protease (CASP3) using HepaRG (AID 2283477)
# How it was run: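 Transcript-level assay: CASP3 mRNA in human HepaRG after 48 h treatment, eight half-log concentrations from 100 uM in 0.5% DMSO, quantified by qRT-PCR.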
# [10] = read-out: Cytochrome P450 (CYP1A2), CYP1A2 (gene 1544); experiment: LTEA_HepaRG_CYP1A2: Life Technologies and Expression Analysis (LTEA) Assay for Cytochrome P450 (CYP1A2) using HepaRG (AID 2283479)
# How it was run: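 In duplicate wells, HepaRG cultures maintained in 0.5% DMSO were treated 48 h across an 8-point, half-log series topping at 100 uM; phenobarbital (1 mM) served as induction control. Expression was read by qRT-PCR.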
# [11] = read-out: cysteine-aspartic acid protease (CASP8), CASP8 (gene 841); experiment: LTEA_HepaRG_CASP8: Life Technologies and Expression Analysis (LTEA) Assay for cysteine-aspartic acid protease (CASP8) using HepaRG (AID 2283480)
# How it was run: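 Differentiated HepaRG cells in serum-free induction medium, 48 h exposure, eight-point half-log series from 100 uM in 0.5% DMSO, duplicates. CASP8 mRNA by qRT-PCR, normalized to ACTB, GAPDH, POLR2A; bidirectional fit versus DMSO.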
# [12] = read-out: Cytochrome P450 (CYP2B6), CYP2B6 (gene 1555); experiment: LTEA_HepaRG_CYP2B6: Life Technologies and Expression Analysis (LTEA) Assay for Cytochrome P450 (CYP2B6) using HepaRG (AID 2283481)
# How it was run: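 Human HepaRG, 48 h dosing, 0.5% DMSO vehicle, top dose 100 uM. CYP2B6 transcript by qRT-PCR, housekeeping-normalized, bidirectional curve fit.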
# [13] = read-out: Cytochrome P450 2C19 (Homo sapiens) (UniProt P33261); experiment: LTEA_HepaRG_CYP2C19: Life Technologies and Expression Analysis (LTEA) Assay for CYP2C19 using HepaRG (AID 2283482)
# How it was run: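 Endpoint: CYP2C19 mRNA change, bidirectional fit vs 0.5% DMSO. Cells: HepaRG, 48 h exposure, eight-point series topping at 100 uM. Quantitation: qRT-PCR normalized to ACTB, GAPDH, POLR2A.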
# [14] = read-out: CYP2C8 (gene 1558); experiment: LTEA_HepaRG_CYP2C8: Life Technologies and Expression Analysis (LTEA) Assay for CYP2C8 using HepaRG (AID 2283483)
# How it was run: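 Differentiated HepaRG cells in serum-free induction medium exposed 48 h in duplicate to 8 half-log concentrations from 100 uM in 0.5% DMSO. CYP2C8 mRNA by qRT-PCR normalized to ACTB, GAPDH, POLR2A; bidirectional fit versus DMSO.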
# [15] = read-out: CYP2C9 (gene 1559); experiment: LTEA_HepaRG_CYP2C9: Life Technologies and Expression Analysis (LTEA) Assay for CYP2C9 using HepaRG (AID 2283484)
# How it was run: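 Differentiated human HepaRG cells in serum-free induction medium were exposed 48 h to chemicals in 8-point half-log series from 100 uM (0.5% DMSO), in duplicate. CYP2C9 mRNA was measured by qRT-PCR, normalized to ACTB/GAPDH/POLR2A, with bidirectional fitting versus DMSO.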
# [16] = read-out: CYP2E1 (gene 1571); experiment: LTEA_HepaRG_CYP2E1: Life Technologies and Expression Analysis (LTEA) Assay for CYP2E1 using HepaRG (AID 2283485)
# How it was run: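 HepaRG cells, plated 48 h, then exposed 48 h in serum-free induction medium to eight half-log concentrations from 100 uM in 0.5% DMSO, duplicate. CYP2E1 mRNA by qRT-PCR, normalized to ACTB/GAPDH/POLR2A; bidirectional fit versus DMSO.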
# [17] = read-out: CYP4A11 (gene 1579); experiment: LTEA_HepaRG_CYP4A11: Life Technologies and Expression Analysis (LTEA) Assay for CYP4A11 using HepaRG (AID 2283486)
# How it was run: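 Human hepatic HepaRG cultures receive duplicate 48 h exposures across a concentration-response series topping at 100 uM. Expression changes in CYP4A11 are measured by qRT-PCR relative to DMSO controls.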
# [18] = read-out: Bcl-2 (BID) gene, BID (gene 637); experiment: LTEA_HepaRG_BID: Life Technologies and Expression Analysis (LTEA) Assay for Bcl-2 (BID) gene using HepaRG (AID 2283476)
# How it was run: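 Gene expression by qRT-PCR in HepaRG cells after 48 h exposure, duplicate wells, eight half-log concentrations topping at 100 uM in 0.5% DMSO. Normalized to ACTB, GAPDH, POLR2A; bidirectional fitting relative to DMSO.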
# [19] = read-out: Cytochrome P450 (CYP24A1), CYP24A1 (gene 1591); experiment: LTEA_HepaRG_CYP24A1: Life Technologies and Expression Analysis (LTEA) Assay for Cytochrome P450 (CYP24A1) using HepaRG (AID 2283478)
# How it was run: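 Gene expression of CYP24A1 by TaqMan qRT-PCR in HepaRG after 48 h treatment, highest concentration 100 uM; activity fitted in both directions relative to DMSO vehicle.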
# Chain of Apoptosis regulator Bcl-2 (Homo sapiens) (P10415 whole entry, looked up): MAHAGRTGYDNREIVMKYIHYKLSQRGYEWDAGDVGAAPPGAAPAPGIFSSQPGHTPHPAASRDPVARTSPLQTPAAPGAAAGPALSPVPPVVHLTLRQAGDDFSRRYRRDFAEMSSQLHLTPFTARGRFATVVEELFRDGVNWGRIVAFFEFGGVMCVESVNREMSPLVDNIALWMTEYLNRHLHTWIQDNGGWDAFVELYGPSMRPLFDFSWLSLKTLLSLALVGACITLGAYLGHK
# Chain of Caspase-3 (Homo sapiens) (P42574 whole entry, looked up): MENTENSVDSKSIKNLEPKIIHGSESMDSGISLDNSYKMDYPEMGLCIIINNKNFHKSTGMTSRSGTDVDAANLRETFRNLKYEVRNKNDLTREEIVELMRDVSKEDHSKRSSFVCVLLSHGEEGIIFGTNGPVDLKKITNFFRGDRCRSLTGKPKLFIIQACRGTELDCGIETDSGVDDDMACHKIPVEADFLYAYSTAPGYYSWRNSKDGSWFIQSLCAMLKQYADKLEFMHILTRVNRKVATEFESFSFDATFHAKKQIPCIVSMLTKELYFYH
# Chain of Cytochrome P450 2C19 (Homo sapiens) (P33261 whole entry, looked up): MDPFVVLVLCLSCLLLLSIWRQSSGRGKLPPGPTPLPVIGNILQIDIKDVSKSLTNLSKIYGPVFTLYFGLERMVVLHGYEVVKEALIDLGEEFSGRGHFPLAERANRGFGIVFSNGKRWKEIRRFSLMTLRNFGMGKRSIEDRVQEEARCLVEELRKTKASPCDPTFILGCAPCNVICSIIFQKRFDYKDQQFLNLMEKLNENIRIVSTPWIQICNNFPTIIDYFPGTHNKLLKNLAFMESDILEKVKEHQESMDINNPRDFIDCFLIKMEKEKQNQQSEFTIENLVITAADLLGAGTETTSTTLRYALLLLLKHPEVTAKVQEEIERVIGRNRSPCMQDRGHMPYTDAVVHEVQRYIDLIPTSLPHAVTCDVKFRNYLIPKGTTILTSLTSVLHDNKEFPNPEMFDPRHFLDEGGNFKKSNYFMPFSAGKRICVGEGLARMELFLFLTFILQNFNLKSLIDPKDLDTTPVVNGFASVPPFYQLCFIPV
compound,measurement,setting,value
CCCCCCOCCO,outcome,[1],inactive
same,outcome,[2],inactive
same,outcome,[3],inactive
same,outcome,[4],inactive
same,outcome,[5],inactive
same,outcome,[6],inactive
same,outcome,[7],inactive
same,outcome,[8],inactive
same,outcome,[9],inactive
same,outcome,[10],inactive
same,outcome,[11],inactive
same,outcome,[12],inactive
same,outcome,[13],inactive
same,outcome,[14],inactive
same,outcome,[15],inactive
same,outcome,[16],inactive
same,outcome,[17],inactive
CCCCCCCCCCCC(=O)OC,outcome,[1],inactive
same,outcome,[2],inactive
same,outcome,[3],inactive
same,outcome,[4],inactive
same,outcome,[5],inactive
same,outcome,[6],inactive
same,outcome,[7],inactive
same,outcome,[8],inactive
same,outcome,[9],inactive
same,AC50,[10],66900 nM (active)
same,outcome,[11],inactive
same,outcome,[12],inactive
same,outcome,[13],inactive
same,outcome,[14],inactive
same,outcome,[15],inactive
same,outcome,[16],inactive
same,outcome,[17],inactive
Nc1nc(N)c2nc(CNc3ccc(C(=O)N[C@@H](CCC(=O)O)C(=O)O)cc3)cnc2n1,outcome,[1],inactive
same,outcome,[2],inactive
same,outcome,[3],inactive
same,outcome,[4],inactive
same,AC50,[5],110 nM (active)
same,outcome,[6],inactive
same,outcome,[7],inactive
same,outcome,[8],inactive
same,outcome,[18],inactive
same,outcome,[9],inactive
same,AC50,[10],99.8 nM (active)
same,outcome,[11],inactive
same,outcome,[13],inactive
same,outcome,[14],inactive
same,outcome,[15],inactive
same,AC50,[16],98 nM (active)
same,outcome,[17],inactive
CCCCCCCCCCO,outcome,[1],inactive
same,outcome,[2],inactive
same,outcome,[3],inactive
same,outcome,[4],inactive
same,outcome,[5],inactive
same,outcome,[6],inactive
same,outcome,[7],inactive
same,outcome,[8],inactive
same,outcome,[9],inactive
same,outcome,[19],inactive
same,outcome,[10],inactive
same,outcome,[11],inactive
same,outcome,[13],inactive
same,outcome,[14],inactive
same,outcome,[15],inactive
same,outcome,[16],inactive
same,outcome,[17],inactive
